{"source": "ChEMBL document CHEMBL4513216", "about": "“Probing the Open Global Health Chemical Diversity Library for Multistage-Active Starting Points for Next-Generation Antimalarials” (ACS Infect Dis, 2020)", "note": "Out of some 68,000 compounds screened, about 2,700 (4%) showed an effect of 50% or more. For the sample, strong results were picked, then their nearest neighbours and some compounds at random."}
{"tested_on": "Plasmodium berghei", "experiment": "Screen against P. berghei liver stage (PbLuc), transformed with Luciferase, at 2uM", "format": "functional, HepG2", "conditions": "tested at 2 uM", "units": {"INHIBITION": "%"}}
{"smiles": "C=c1ccoc1=C1NN=C(CNCCn2cccn2)O1", "INHIBITION": 58.49}
{"smiles": "CN(C)c1nc2c(c(N(C)C)n1)CCN(C(=O)CN1CCC(O)CC1)C2", "INHIBITION": 13.99}
{"smiles": "Cc1ccc(C(=O)N(C)Cc2nccn2CC(F)(F)F)cn1", "INHIBITION": -4.59}
{"smiles": "CCC(Cn1ccc2[nH]c(=O)c(C#N)cc2c1=O)OC", "note": "(centres undefined)", "INHIBITION": 0.03}
{"smiles": "CCOc1c(Br)cc(CNCCc2nnc3n2CCCCC3)cc1OC", "INHIBITION": 23.16}
{"smiles": "CCCn1cc(-c2cc(-c3c[nH]cn3)c(C#N)c(N)n2)c(C)n1", "INHIBITION": 38.15}
{"smiles": "Cc1ccc2nc(CN(C)Cc3n[nH]c4c3CCCCC4)[nH]c2c1C", "INHIBITION": -17.01}
{"smiles": "NCCC(=O)N1CCC2(CC1)CN(C(=O)Cc1ccc(Cl)cc1)CCO2", "INHIBITION": 10.62}
{"smiles": "COc1ccc(C(O)CNC(=O)Nc2cc(C)nn2C)cc1", "note": "(centres undefined)", "INHIBITION": 34.83}
{"smiles": "CS(=O)(=O)CCN1CCC(Nc2c(Cl)cccc2C#N)CC1", "INHIBITION": -23.01}
{"smiles": "Cc1nnc(NC(=O)CN2CCc3c(nc(C4CC4)n3C)C2)s1", "INHIBITION": 51.94}
{"smiles": "COc1ccccc1OCCN1CCCC(c2cc(C(N)=O)[nH]n2)C1", "note": "(centres undefined)", "INHIBITION": 31.51}
{"smiles": "CCN1CCN(Cc2ccnc(-c3cccnc3)n2)CC1", "INHIBITION": 15.58}
{"smiles": "Cc1nc2sccn2c1C(=O)N1CCc2c(nc(N)[nH]c2=O)C1", "INHIBITION": -14.71}
{"smiles": "O=C(N[C@]12CC1CN(C(=O)c1ccco1)C2)c1cccc(F)c1", "note": "(some centres undefined)", "INHIBITION": 52.36}
{"smiles": "CC(C)N1CCN(CCn2cnc3c(F)cccc3c2=O)CC1", "INHIBITION": -13.34}
{"smiles": "CC(C)Oc1ncc(C(=O)N2CCc3ccc(O)cc3C2)cc1Cl", "INHIBITION": 11.33}
{"smiles": "Cc1cc(Cc2ccccc2C)cc(C2CCCNC2)n1", "note": "(centres undefined)", "INHIBITION": 54.02}
{"smiles": "Cc1cccc(CN2CCO[C@H]3[C@H](Oc4ccccn4)CC[C@@H]32)n1", "INHIBITION": 64.44}
{"smiles": "Cc1cccc2nc(CNC(=O)N3CCC(OCC4CC4)CC3)cn12", "INHIBITION": 38.2}
{"smiles": "O=C(c1cccc(F)c1)N1CCC2(CC1)CC(N1CCOCC1)C2", "INHIBITION": -21.77}
{"smiles": "COc1cccn(Cc2nnc(-c3cccnc3)o2)c1=O", "INHIBITION": -16.19}
{"smiles": "CC(Oc1ccccc1)C(=O)N1CCCN(Cc2nccn2C)CC1", "note": "(centres undefined)", "INHIBITION": -12.05}
{"smiles": "Cc1cnc(CNC(=O)[C@@]23CCO[C@@H]2CCNC3)cn1", "INHIBITION": 62.6}
{"smiles": "COc1ccc2c(c1)CCN(Cc1cscn1)CC2", "INHIBITION": 1.54}
{"smiles": "C/N=C1\\c2cc3cc(OC)ccc3n2CCN1Cc1ccccc1", "INHIBITION": -2.66}
{"smiles": "Cc1noc(C)c1CN1CCC(c2nc3cc(Cl)ccc3o2)CC1", "INHIBITION": 32.43}
{"smiles": "C[C@@H]1CN(C(=O)CCc2cnn(C)c2)C[C@@]1(O)C1CCC1", "INHIBITION": 11.33}
{"smiles": "CCc1ccc(C(=O)O)cc1S(=O)(=O)N(C)c1cccc(C)c1", "INHIBITION": -2.2}
